Shown are actives, neighbours in structure and some others; about 2.2% of the full set was active somewhere.
LDHA inh: blocks human lactate dehydrogenase A | P00338 | purified LDHA, NADH/diaphorase-resazurin fluorescence; stronger effect = lower value | activity change, % (values are at about 110 or 230 µM) | 480,000 tested, 0.15% active | AID 1347041; in the data active = activity change below about -30%; inconclusive = mostly about -25% to -30%;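 also: plate controls were DMSO wells for no effect and wells without enzyme for full effect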
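Enzyme activity of human lactate dehydrogenase 5 (2 nM; 0.06 mM NADH, 0.2 mM pyruvate, 5 min, RT) is measured via a resazurin/diaphorase fluorescence readout of residual NADH.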
TGFb inhibitor: TGF-b pathway inhibition; HepG2 CAGA-GFP TGF-b/SMAD3 reporter, GFP fluorescence, 18 h; TGF-beta stimulated, 500 pg/mL final; Potency, µM (doses to about 46.1 µM), without a hit: at the highest dose activity, negative = inhibition, actives largely listed as inhibitors; 410,000 tested, 1.2% active; also: potency is read from the fitted curve at half-maximal effect; % is scaled to controls: 0 for no effect and ±100 for the full control effect; nearly all actives have a fitted effect of over 65% in size
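HEPG2 CAGA-GFP, 1000 cells/well; 2 h settle, 37 C; cpd via pin tool; TGF-b 500 pg/mL final; 18 h, 37 C; GFP imaging ex488/em500-530; %Activity normalised to -TGF-b and +DMSO controls; CRC fit, curve class.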
S2 tox: viability counter-screen for ATXN expression inhibitors; Potency, µM (top dose mostly 56.7 µM), usual class: cytotoxic; AID 651635; S2 cells (HEK-293 line with an ATXN2-luciferase reporter) viability, CellTiter-Fluor protease fluorescence, 24 h; 400,000 tested, 0.49% active; also: potency is read from the fitted curve at half-maximal effect; nearly all actives have a fitted effect of over 40% in size
ATXN2 expr inh: inhibitors of ATXN2 expression | HEK-293 ATXN2-luciferase reporter, luminescence, 24 h | Potency, µM (series often up to 57 µM), inactives show top-dose activity change, negative = inhibition, usual class: inhibitors | 360,000 tested, 0.72% active | AID 1745845; also: potency is read from the fitted curve at half-maximal effect; % is scaled to controls: 0 for no effect and ±100 for the full control effect; nearly all actives have a fitted effect of over 55% in size
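ATXN2-luciferase reporter cells (luciferase flanked by upstream and downstream ATXN2 gene portions) were treated 24 h at 37 °C with compounds at up to 57 uM. SteadyGlo luminescence gave expression; GF-AFC fluorescence gave viability.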
HepG2 tox: counter-screen for TGF-b inhibitors: cytotoxicity in HepG2 cells; 410,000 tested, 0.76% active; HepG2 CAGA-GFP viability, ATP luminescence, 18 h; AID 588856; Potency, µM (series often up to 46.1 µM), inactives show at the highest dose activity change, negative = cytotoxicity, usual class: cytotoxic; also: potency is read from the fitted curve at half-maximal effect
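HepG2 CAGA-GFP cells (1000/well, DMEM with 1% FBS) received compound, then TGF-beta at 500 pg/mL final, and were incubated 18 hours at 37 degrees C. Viability was read by CellTiter-Glo luminescence. Media-only wells were set as complete cell-killing and DMSO as no toxicity.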
mIDH1 inhibitor: human IDH1 R132H inhibition. O75874. IDH1-R132H enzyme, NADPH consumption, diaphorase/resazurin fluorescence. Potency, µM (highest dose often 76.6 µM), without a hit: top-dose activity change, negative = inhibition, usual class: inhibitors. 390,000 tested, 0.093% active; also: potency is read from the fitted curve at half-maximal effect; % is scaled to controls: 0 for no effect and ±100 for the full control effect; nearly all actives have a fitted effect of over 65% in size
Target sequence (O75874 whole entry R132H, stated change not applied): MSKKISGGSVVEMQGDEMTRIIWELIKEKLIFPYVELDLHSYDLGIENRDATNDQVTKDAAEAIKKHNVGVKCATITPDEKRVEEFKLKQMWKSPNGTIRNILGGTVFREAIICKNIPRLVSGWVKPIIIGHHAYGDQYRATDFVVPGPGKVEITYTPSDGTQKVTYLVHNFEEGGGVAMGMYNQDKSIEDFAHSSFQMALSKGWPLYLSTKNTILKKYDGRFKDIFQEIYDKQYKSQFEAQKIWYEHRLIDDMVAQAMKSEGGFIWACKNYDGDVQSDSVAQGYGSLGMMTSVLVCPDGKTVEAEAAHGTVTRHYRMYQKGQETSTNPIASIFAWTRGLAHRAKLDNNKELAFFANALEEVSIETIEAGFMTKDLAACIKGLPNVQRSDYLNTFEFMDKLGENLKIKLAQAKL
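IDH1-R132H (0.5 ug/mL dispensed) in pH 7.5 Tris buffer was preincubated 30 min with compound, then given a substrate mix of 0.016 mM NADPH and 2 mM alpha-KG for 80 min at room temperature; remaining NADPH was read by diaphorase/resazurin fluorescence.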
* = called active by the depositor; i = inactive; ? = inconclusive; / = no result shown; ! = not confirmed by another sample; [ ] = another dose, or the depositor's remark. Unless noted, calls follow the shape of the dose curve; as a rule, active = well fitted curve in the direction sought with a large enough effect; inconclusive = small, poorly fitted or top-dose-only effect, or another doubt; inactive = no such curve, though single readings can be large; an effect the other way counts as inactive or inconclusive.

SMILES	LDHA inh	TGFb inhibitor	S2 tox	ATXN2 expr inh	HepG2 tox	mIDH1 inhibitor
COc1ccc(/C=C/C(=O)Nc2ccc(OC)nc2)cc1	1.3	0.6%	?	-12.1%	-24.2%	4.9%
O=C(Cc1c(F)cccc1Cl)Nc1ccccn1	-2.5	0.2%	i	38.9%	3.4%	7.5%
CCCCCCCCn1cnc2c(N)c(C)c(C)cc21	19.7	?	i	-35.0%	20µM*	15.3%
COc1cc(CNC(=O)Nc2nc(C(N)Cc3ccc(Cl)cc3)cs2)cc(OC)c1OC (centres undefined)	-10.7	?	25.1µM*	?	17.8µM*	/
N#CC1=C(N)C(C#N)(C#N)C(c2cccnc2)C2CN(C(=O)OCc3ccccc3)CC=C12 (centres undefined)	-2.6	?	i	-3.4%	-33.2%	52.1µM*
C=CCn1cc(C(=O)NCCOC)c(=O)c2cc(S(=O)(=O)N3CCCCCC3)ccc21	1.1	?	i	/	10µM*	-0.2%
O=c1c2ccccc2sc2c(CO)ccc(NCCN3CCCCC3)c12	4.3	?	?	18.9µM*	-9.9%	4.9%
N#C/C(=C\c1coc2ccc(O)cc2c1=O)C(=O)Nc1nc2ccccc2s1	1.0	?	?	/	11.2µM*	?
Cc1ccc(NC(=O)c2c(C)noc2-c2snnc2C)cc1	4.2	4.1%	?	-13.7%	5.7%	3.9%
CCOC(=O)c1ccc(NC(=O)c2c(NCc3cc(OC)c(OC)cc3OC)sc3c2CCCC3)cc1	3.0	0.0%	31.6µM*	-18.5%	-26.3%	-15.9%
O=C(Nc1cccc(S(=O)(=O)NC2=NCCC2)c1)c1cc(=O)[nH]c2ccccc12	-2.6	-8.5%	i	6.7%	-4.2%	4.2%
O=C(/C=C/c1ccccc1)NC(=S)NNC(=O)c1cccnc1	5.3	14.4%	i	-7.4%	-7.7%	1.4%
Cc1ccc(Nc2nc(Cl)nc(NC3CCCCC3)n2)cc1	2.8	-26.1%	i	28.0%	-25.6%	0.2%
Cc1cccc(/C=N/NC(=O)c2cccc(Cl)c2)n1	-0.8	-11.1%	?	?	-15.7%	-2.4%
Cc1cccc(C)c1Nc1c(-c2ccsc2)nc2ccc(Cl)cn12	6.0	7.3%	i	1.6%	-2.0%	-21.7%
CCCCn1c2c(c(=N)c3ccccc31)CCC2	-6.2	-16.2%	i	-6.5%	-0.5%	11.1%
CCO[C@@H]1OC(C(=O)N2CCN(Cc3ccccc3)CC2)=C[C@H](c2ccc(C(F)(F)F)cc2)[C@H]1CCCO	12.2	12.6µM*	?	0.0%	-32.6%	9.8%
CC(C)NC(=O)C(C)Sc1nc(C2CC2)nc2ccccc12 (centres undefined)	2.3	/	/	/	/	/
O=C(c1ccccc1)N1N=C(c2ccccc2)CC1c1ccccc1O (centres undefined)	-1.5	?	i	-14.6%	-186.2%	1.3%
Oc1c(I)cc(Cl)c2cccnc12	3.7	15.8µM*	?	31.6µM*!	-17.2%	14.8%
CC(C)CC(=NNC(=O)c1ccncc1)c1cc(Cl)ccc1O	-6.9	-1.0%	?	2.82µM*	7.08µM*	0.0%
CC1(C)S[C@@H]2[C@H](NC(=O)C3(N)CCCCC3)C(=O)N2[C@H]1C(=O)O	/	/	i	/	/	/
COc1cccc(OCC(=O)Nc2cc(Cl)ccc2Oc2ccccc2)c1	-2.4	-0.5%	?	28.2µM*	-13.4%	3.4%
CC1CCC(CN2C(Nc3ccccc3)=NC[C@@H]2Cc2ccccc2)CC1 (some centres undefined)	-2.4	-7.1%	?	15.8µM*	-36.6%	-5.7%
CCNC(=S)NNC(=O)CSc1nc2ccccc2n1C	-4.4	?	i	6.2%	-11.2%	25.3%
SMILES	LDHA inh	TGFb inhibitor	S2 tox	ATXN2 expr inh	HepG2 tox	mIDH1 inhibitor
CCOc1ccc(NC(=O)CCCn2c(=O)c3cccn3c3ccccc32)cc1	-31.2*	/	/	/	/	/
COC(=O)C(NC(=O)c1ccco1)(Nc1cc(C)ccn1)C(F)(F)F (centres undefined)	-2.1	14.4%	i	3.1%	3.16µM*	5.6%
COc1cc(NCC2COc3c(ccc(OC)c3OC)C2=O)c([N+](=O)[O-])cc1OC (centres undefined)	13.3	?	i	-12.0%	-39.4%	/
COc1cccc(NC(=S)NC(=O)Cc2ccccc2)c1	-5.3	4.6%	i	/	20.2%	-2.2%
Cc1cccc(CN2CCC(C(=O)Nc3ccc(Oc4cccnc4)cc3)CC2)c1	-8.0	?	i	-3.8%	11.2µM*	1.6%
COc1ccc2c(c1OC)c(=O)n1c3ccc(OC(C)C(=O)NCCN4CCOCC4)cc3c3ccnc2c31 (centres undefined)	6.3	24.7%	i	-23.7%	-23.7%	-0.4%
O=C(NC1CCCCCC1)C1c2ccccc2C(=O)N1Cc1ccco1 (centres undefined)	3.1	6.0%	i	-8.0%	-5.3%	9.3%
CC1(NC(=O)CC(c2ccccc2)(c2ccccc2)c2ccccc2)CCN(CCCc2ccccc2)C1=O (centres undefined)	0.3	8.91µM*	?	-12.9%	-21.5%	-3.7%
CS(=O)(=O)c1ccc(C(=O)OCC(=O)NCc2cccs2)cc1[N+](=O)[O-]	0.3	11.2µM*	?	?	-106.3%	-13.3%
Cc1cc(C(=O)N/N=C/c2ccc(C)s2)n[nH]1	-7.5	-1.5%	i	29.3%	-1.6%	-1.2%
CC(=O)Oc1c(C)cc(Cl)cc1C(=O)Nc1ccc([N+](=O)[O-])cc1Cl	-1.9	?	28.2µM*	?	-42.1%	8.9%
COc1ccc2[nH]cc(C(=O)CCl)c2c1	-1.7	?	15.8µM*	?	-107.2%	21.4%
O=C(c1ccncc1)N1CCN(C2CCC(c3ccccc3)CC2)CC1 (centres undefined)	-31.7*	-5.9%	i	0.0%	31.3%	-1.4%
Cc1ccc(NC2CCCN(C(=O)c3cn(C)c4ccccc34)C2)cc1C (centres undefined)	8.4	-3.2%	i	-14.1%	-1.3%	3.4%
C=CCNc1nc(NCc2ccc(NC(C)=O)cc2)c2sc(-c3ccccc3)cc2n1	-7.7	?	31.6µM*	?	11.2µM*	/
Cn1c(SCc2ccccc2)nc(C(F)(F)F)cc1=O	6.6	-2.9%	i	7.1%	-2.2%	10.0%
COc1ccc(CCNC(=O)c2ccc3c(c2)ncn3-c2ccc(C(C)C)cc2)cc1OC	1.0	?	?	25.1µM*	-37.7%	-4.4%
COc1cc(C)nc(N2CCCC(C(=O)NC3CCC(C)CC3)C2)n1 (centres undefined)	0.2	-1.5%	i	66.6%	15.2%	5.0%
